Inconclusive results are not listed. Where a call stands in place of a potency, no number is given. The source made the active and inactive calls. Unless noted, calls come from the whole dose curve; as a rule, active = well fitted curve in the direction sought with a large enough effect in the repeat runs; inconclusive = weak or mixed curves; inactive = no such curve, though single readings can be large; an effect the other way counts as inactive or inconclusive.
Legend:
[1] = qHTS assay to identify small molecule antagonists of the estrogen receptor alpha (ER-alpha) signaling pathway using the BG1 cell line in the presence of 0.1 nM 17-beta-estradiol - cell viability counter screen (AID 1259241); note: nearly all actives have a fitted effect of over 40% in size; note: potency is the fitted concentration of half-maximal effect
Procedure, shortened: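 The cell line endogenously expresses full-length ER-alpha and carries four EREs driving luciferase. Cells are cultured 5 days hormone-free, treated 22 hr with compounds and 0.1 nM estradiol, then viability is read by fluorescence.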

[2] = qHTS assay to identify small molecule antagonists of the androgen receptor (AR) signaling pathway using the MDA cell line in the presence of 0.5 nM R1881 - cell viability counter screen (AID 1259242); note: nearly all actives have a fitted effect of over 45% in size; note: potency is the fitted concentration of half-maximal effect
Procedure, shortened: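 Live-cell protease fluorescence, CellTiter-Fluor, 30 min at 37C. Cells: MDA-kb2, 3,000/well, preincubated 5 hr. Compounds plus 0.5 nM R1881 final, 16 hr, 37C, 0% CO2.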

[3] = biological target: Androgen receptor (Homo sapiens) (UniProt P10275); assay: qHTS assay to identify small molecule antagonists of the androgen receptor (AR) signaling pathway using the MDA cell line in the presence of 0.5 nM R1881 (AID 1259243); note: nearly all actives have a fitted effect of over 50% in size; note: potency is the fitted concentration of half-maximal effect
Procedure, shortened: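 MDA-kb2, MMTV-luc (AR/GR elements); 3,000 cells/well; cpd + 0.5 nM R1881 final; 16 hr 37C, 0% CO2; ONE-Glo 30 min RT; luminescence.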

[4] = qHTS assay to identify small molecule agonists of the sonic hedgehog signaling (Shh) pathway (AID 1259368; calls by dose curve;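 note: NIH/3T3-derived 3T3Gli1-Luc cells carrying a stable Gli1-driven firefly luciferase reporter; series mostly up to about 92 µM; nearly all actives have a fitted effect of over 15% in size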)
Procedure, shortened: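 Read-out: firefly luciferase luminescence from a Gli1 response element reporter stably integrated in NIH/3T3-derived 3T3Gli1-Luc cells, measured 30 min at room temperature after reagent addition. Compound exposure lasted 24 hr at 37 C, 5% CO2.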

[5] = biological target: Estrogen receptor beta (Homo sapiens) (UniProt Q92731); assay: qHTS assay to identify small molecule agonists of the estrogen receptor beta (ER-beta) signaling pathway (AID 1259377; active = well fitted activation curve with a large enough effect in the signal ratio in the repeat runs, not every such curve was filed as active; the % refers to the signal ratio)
Procedure, shortened: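 A UAS-controlled beta-lactamase reporter in ER-beta-UAS-bla HEK293T cells reports receptor activation. Compounds act for 16 hr at 37C in 2% charcoal-stripped serum, and a FRET substrate is read by fluorescence after 2 hours.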

[6] = biological target: Androgen receptor (Homo sapiens) (UniProt P10275); assay: qHTS assay to identify small molecule agonists of the androgen receptor (AR) signaling pathway in the presence of an antagonist (AID 1259381; calls by dose curve; note: nearly all actives have a fitted effect of over 15% in size)
Procedure, shortened: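 Luciferase read-out (ONE-Glo, 30min room temperature) in MDA-kb2 MMTV-reporter cells; agonist mode run in presence of AR antagonist nilutamide, 3.0uM final. Compounds tested as 15-point series, 16hr exposure at 37C, 0% CO2.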

[7] = qHTS assay to identify small molecule agonists or antagonists of the thyroid stimulating hormone receptor (TSHR) signaling pathway - wild type cell line counter screen (AID 1259384; calls by dose curve)
Procedure, shortened: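 Wild-type Hek293 cells, 800/well, 18 h at 37C, then compound with Ro20-1724 for 30 min RT. cAMP by HTRF (cAMP-d2/anti-cAMP cryptate), 1 h RT, fluorescence read. 15 concentrations, triplicates.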

[8] = biological target: Thyrotropin receptor (Homo sapiens) (UniProt P16473); assay: qHTS assay to identify small molecule antagonists of the thyroid stimulating hormone receptor (TSHR) signaling pathway (AID 1259385; calls by dose curve; note: nearly all actives have a fitted effect of over 20% in size)
Procedure, shortened: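 TSHR-HEK293 cells (800/well) plated 18 h, then compounds with Ro20-1724 and TSH at 1.5 ng/mL final, 30 min at room temperature. cAMP quantified by HTRF (cAMP-d2/anti-cAMP-cryptate, 1 h); 15 concentrations in triplicate.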

[9] = biological target: Estrogen receptor (Homo sapiens) (UniProt P03372); assay: qHTS assay to identify small molecule antagonists of the estrogen receptor alpha (ER-alpha) signaling pathway using the BG1 cell line in the presence of 0.1 nM 17-beta-estradiol (AID 1259244); note: nearly all actives have a fitted effect of over 50% in size
Procedure, shortened: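 Luminescence after ONE-Glo (30 min, room temperature) measured ERE-luciferase activity in VM7Luc4E2 cells treated 22 h with compound and 0.1 nM final 17beta-estradiol as stimulator.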

[10] = qHTS assay to identify small molecule phospholipidosis (PLD) inducers (AID 1259344; active = well fitted curve in the direction sought with a large enough effect; an effect the other way counts as inactive or inconclusive)
Procedure, shortened: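 Read-out is LipidTOX Red fluorescence (ex 595/em 615) imaged in HepG2 cells after 24 h compound exposure at 37 C, with Hoechst nuclear counterstain (ex 352/em 461) allowing per-cell normalisation.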

[11] = qHTS assay to identify small molecule HDAC inhibitors (AID 1259364); note: potency is the fitted concentration of half-maximal effect;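 note: wild-type HCT-116 cells with endogenous class I/II HDAC activity; nearly all actives have a fitted effect of over 45% in size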
Procedure, shortened: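 HCT-116 (wild type), 1,500 cells/well, overnight; compound 2 hr 37C 5% CO2; HDAC-Glo I/II reagent 30 min RT; luminescence readout.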

[12] = qHTS assay to identify small molecule HDAC inhibitors - cell viability counter screen (AID 1259365); note: nearly all actives have a fitted effect of over 50% in size; note: potency is the fitted concentration of half-maximal effect
Procedure, shortened: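 Viability readout: CellTiter-Glo luminescence. Wild-type HCT-116 cells, 2hr compound treatment following overnight attachment at 37 C.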

[13] = qHTS assay to identify small molecule agonists of the sonic hedgehog signaling (Shh) pathway - cell viability counter screen (AID 1259366); note: nearly all actives have a fitted effect of over 50% in size; note: potency is the fitted concentration of half-maximal effect
Procedure, shortened: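 Viability measured fluorometrically (CellTiter-Fluor, 1hr, 37C) in 3T3 Gli1-Luc reporter cells after 23hr compound exposure within a 24hr incubation at 37C/5% CO2.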

[14] = biological target: Estrogen receptor beta (Homo sapiens) (UniProt Q92731); assay: qHTS assay to identify small molecule antagonists of the estrogen receptor beta (ER-beta) signaling pathway (AID 1259378; active = well fitted inhibition curve with a large enough effect in the signal ratio in the repeat runs, not every such curve was filed as active; the % refers to the signal ratio)
Procedure, shortened: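 ER-beta-UAS-bla HEK293T cells in 2% charcoal-stripped FBS medium treated with compound plus 1nM final 17-beta-estradiol for 16 hr at 37C. Beta-lactamase reporter read by FRET substrate fluorescence after 2 hours at room temperature.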

[15] = qHTS assay to identify small molecule agonists of the estrogen receptor beta (ER-beta) signaling pathway - cell viability counter screen (AID 1259380); note: nearly all actives have a fitted effect of over 30% in size; note: potency is the fitted concentration of half-maximal effect
Procedure, shortened: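 Luminescence read-out (CellTiter-Glo, 30 min, room temp) taken in the same wells as the beta-lactamase reporter assay; ER-beta-UAS-bla HEK293T cells exposed to DMSO-dissolved compounds for 16 hr at 37C in 2% charcoal-stripped FBS medium.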

[16] = qHTS assay to identify small molecule antagonists of the estrogen receptor beta (ER-beta) signaling pathway - cell viability counter screen (AID 1259382); note: series mostly up to about 92 µM; nearly all actives have a fitted effect of over 55% in size
Procedure, shortened: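 Luminescent ATP read-out (CellTiter-Glo, 30 min, RT) taken in the same wells as the bla reporter assay. HEK293T ER-beta-UAS-bla cells in 2% charcoal-stripped FBS were exposed to compounds with 1nM E2 for 16 hr at 37C.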

[17] = biological target: Estrogen receptor (Homo sapiens) (UniProt P03372); assay: qHTS assay to identify small molecule agonists of the estrogen receptor alpha (ER-alpha) signaling pathway in the presence of an antagonist (AID 1259383; calls by dose curve; note: top concentration of the series differs between compounds; nearly all actives have a fitted effect of over 15% in size)
Procedure, shortened: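 Luciferase luminescence (ONE-Glo, 30min at room temperature) measured in VM7Luc4E2 cells after 22hr compound exposure at 15 concentrations, with 10.0nM ICI-182,780 final present; cells express endogenous ER-alpha and carry four EREs upstream of luciferase.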

[18] = qHTS assay to identify small molecule antagonists of the sonic hedgehog signaling (Shh) pathway (AID 1259369; calls by dose curve; note: nearly all actives have a fitted effect of over 45% in size)
Procedure, shortened: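 Luminescence readout: firefly Luc under Gli1 response element in 3T3Gli1-Luc cells (NIH/3T3 clone). Antagonist mode, stimulation by conditioned medium; compound exposure 24hr at 37 C, 5% CO2.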

[19] = qHTS assay to identify small molecule agonists of the androgen receptor (AR) signaling pathway in the presence of an antagonist - cell viability counter screen (AID 1259379); note: nearly all actives have a fitted effect of over 25% in size; note: potency is the fitted concentration of half-maximal effect
Procedure, shortened: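 Viability counter screen: CellTiter-Fluor fluorescence, measured in the same wells as the luciferase read-out. MDA-kb2 cells, 3,000/well, with nilutamide at 3.0uM final and compounds at 15 concentrations, 16 hr at 37C, 0% CO2.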

[20] = qHTS assay to identify small molecule antagonists of the sonic hedgehog signaling (Shh) pathway - cell viability counter screen (AID 1259367); note: nearly all actives have a fitted effect of over 55% in size; note: potency is the fitted concentration of half-maximal effect
Procedure, shortened: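 Fluorescence read-out (CellTiter-Fluor, 1 hr at 37C) taken after 23 hr compound treatment of 3T3 Gli1-Luc cells stimulated with conditioned medium. Cells were seeded at 2,000 per well and pre-incubated 4 hr.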

Chain of Estrogen receptor beta (Homo sapiens) (Q92731 whole entry, looked up): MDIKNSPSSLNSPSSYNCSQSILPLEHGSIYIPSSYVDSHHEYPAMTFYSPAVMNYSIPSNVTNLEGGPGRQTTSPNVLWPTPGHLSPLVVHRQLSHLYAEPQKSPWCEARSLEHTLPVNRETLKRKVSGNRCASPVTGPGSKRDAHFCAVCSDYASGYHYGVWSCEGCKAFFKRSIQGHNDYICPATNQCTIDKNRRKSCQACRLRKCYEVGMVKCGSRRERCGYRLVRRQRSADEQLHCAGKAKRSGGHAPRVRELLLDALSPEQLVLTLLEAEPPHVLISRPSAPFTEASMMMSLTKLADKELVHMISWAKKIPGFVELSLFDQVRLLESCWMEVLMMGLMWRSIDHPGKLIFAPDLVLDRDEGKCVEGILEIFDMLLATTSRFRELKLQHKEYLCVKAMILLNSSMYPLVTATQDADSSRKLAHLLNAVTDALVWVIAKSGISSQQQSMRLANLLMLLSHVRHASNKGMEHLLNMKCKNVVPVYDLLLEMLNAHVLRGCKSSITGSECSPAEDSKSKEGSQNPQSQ
Chain of Thyrotropin receptor (Homo sapiens) (P16473 whole entry, looked up): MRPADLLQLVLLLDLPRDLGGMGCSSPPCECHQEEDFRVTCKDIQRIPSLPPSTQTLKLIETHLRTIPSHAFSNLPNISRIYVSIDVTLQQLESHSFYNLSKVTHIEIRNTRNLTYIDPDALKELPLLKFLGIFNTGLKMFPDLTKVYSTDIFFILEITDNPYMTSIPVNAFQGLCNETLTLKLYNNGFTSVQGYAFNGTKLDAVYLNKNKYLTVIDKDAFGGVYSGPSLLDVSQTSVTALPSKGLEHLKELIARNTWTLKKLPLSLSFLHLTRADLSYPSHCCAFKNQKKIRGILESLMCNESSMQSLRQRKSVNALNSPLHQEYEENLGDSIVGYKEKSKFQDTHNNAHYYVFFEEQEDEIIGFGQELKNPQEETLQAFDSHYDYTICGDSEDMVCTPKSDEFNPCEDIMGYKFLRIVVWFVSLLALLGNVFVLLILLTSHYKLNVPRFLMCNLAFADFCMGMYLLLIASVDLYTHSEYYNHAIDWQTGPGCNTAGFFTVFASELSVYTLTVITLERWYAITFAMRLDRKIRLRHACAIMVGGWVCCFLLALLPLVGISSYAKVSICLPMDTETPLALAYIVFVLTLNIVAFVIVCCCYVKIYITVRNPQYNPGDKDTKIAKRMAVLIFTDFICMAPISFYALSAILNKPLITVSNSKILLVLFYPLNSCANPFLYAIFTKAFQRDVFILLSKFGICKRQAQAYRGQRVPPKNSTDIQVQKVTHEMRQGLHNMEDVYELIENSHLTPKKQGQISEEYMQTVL
Chain of Androgen receptor (Homo sapiens) (P10275 whole entry, looked up): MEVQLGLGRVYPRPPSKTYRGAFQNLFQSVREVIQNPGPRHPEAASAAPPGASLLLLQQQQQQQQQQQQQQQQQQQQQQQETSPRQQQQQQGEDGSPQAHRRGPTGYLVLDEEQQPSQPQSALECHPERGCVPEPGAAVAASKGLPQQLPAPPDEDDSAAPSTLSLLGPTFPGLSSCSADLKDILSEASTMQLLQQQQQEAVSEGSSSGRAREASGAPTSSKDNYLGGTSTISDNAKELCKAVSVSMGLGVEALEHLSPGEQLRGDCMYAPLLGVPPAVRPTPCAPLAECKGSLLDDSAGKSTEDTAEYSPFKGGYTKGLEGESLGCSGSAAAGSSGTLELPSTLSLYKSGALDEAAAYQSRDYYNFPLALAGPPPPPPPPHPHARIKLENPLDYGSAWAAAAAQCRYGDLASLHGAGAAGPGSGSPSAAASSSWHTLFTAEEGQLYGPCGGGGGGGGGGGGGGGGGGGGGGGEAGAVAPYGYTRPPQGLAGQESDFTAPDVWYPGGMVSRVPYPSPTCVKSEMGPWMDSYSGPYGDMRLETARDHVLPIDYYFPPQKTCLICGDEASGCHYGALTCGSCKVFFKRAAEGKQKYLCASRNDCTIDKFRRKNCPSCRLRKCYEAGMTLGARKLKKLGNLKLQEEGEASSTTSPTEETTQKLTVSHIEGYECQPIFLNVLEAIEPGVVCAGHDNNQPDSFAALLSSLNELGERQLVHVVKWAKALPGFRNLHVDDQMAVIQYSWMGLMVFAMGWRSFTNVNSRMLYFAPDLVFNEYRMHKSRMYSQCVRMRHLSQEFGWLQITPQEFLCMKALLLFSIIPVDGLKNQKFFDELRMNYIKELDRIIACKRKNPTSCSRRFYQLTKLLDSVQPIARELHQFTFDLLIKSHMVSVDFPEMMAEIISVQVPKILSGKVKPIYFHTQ
Chain of Estrogen receptor (Homo sapiens) (P03372 whole entry, looked up): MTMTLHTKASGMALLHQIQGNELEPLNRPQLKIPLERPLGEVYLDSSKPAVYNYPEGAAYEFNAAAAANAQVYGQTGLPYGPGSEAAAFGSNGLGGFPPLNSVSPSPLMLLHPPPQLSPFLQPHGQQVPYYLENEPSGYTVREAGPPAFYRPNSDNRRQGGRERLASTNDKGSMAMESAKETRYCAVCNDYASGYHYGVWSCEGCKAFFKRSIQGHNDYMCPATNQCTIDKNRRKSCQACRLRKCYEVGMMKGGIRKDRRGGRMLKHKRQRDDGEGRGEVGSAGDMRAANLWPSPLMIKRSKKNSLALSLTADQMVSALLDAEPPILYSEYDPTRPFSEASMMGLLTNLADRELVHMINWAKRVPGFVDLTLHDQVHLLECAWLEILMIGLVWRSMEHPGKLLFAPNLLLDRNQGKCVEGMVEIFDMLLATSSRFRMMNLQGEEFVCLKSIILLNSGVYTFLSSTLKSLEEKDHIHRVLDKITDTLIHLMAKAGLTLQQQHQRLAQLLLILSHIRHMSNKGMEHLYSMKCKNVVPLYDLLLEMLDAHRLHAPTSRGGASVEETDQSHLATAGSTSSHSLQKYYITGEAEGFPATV

SMILES | Potency [1] | Potency [2] | Potency [3] | Potency [4] | Potency [5] | Potency [6] | Potency [7] | Potency [8] | Potency [9] | Potency [10] | Potency [11] | Potency [12] | Potency [13] | Potency [14] | Potency [15] | Potency [16] | Potency [17] | Potency [18] | Potency [19] | Potency [20]
O=C(O)c1cc(Cl)cc(Cl)c1O | inactive | inactive | inactive | inactive | inactive | inactive | inactive | inactive |  |  |  |  |  |  |  |  |  |  |  | 
O=NN(CCCl)C(=O)NCCCl | inactive | inactive | inactive | inactive | inactive | inactive | inactive | inactive | inactive | inactive | inactive | inactive | inactive | inactive | inactive | inactive | inactive |  |  | 
Oc1cccc2[nH]ccc12 | inactive | inactive | inactive | inactive | inactive | inactive | inactive | inactive |  |  | inactive | inactive | inactive | inactive | inactive | inactive | inactive | inactive | inactive | 
CCN(CC)c1ccc(C(=C2C=CC(=[N+](CC)CC)C=C2)c2ccc(S(=O)(=O)O)cc2S(=O)(=O)[O-])cc1 | 12.2 µM (active) | 27.3 µM (active) | 9.69 µM (active) |  | inactive | inactive |  |  |  |  | 3.86 µM (active) | 21.7 µM (active) | 24.3 µM (active) | inactive | 27.3 µM (active) |  |  |  | 27.3 µM (active) | 17.2 µM (active)
CCCCC(CC)COS(=O)(=O)O (stereo not given) | inactive | inactive |  | inactive | inactive |  | inactive | inactive | inactive | inactive | inactive | inactive | inactive | inactive | inactive | inactive |  | inactive | inactive | inactive
O=C(C(=O)c1ccco1)c1ccco1 | inactive | inactive | inactive | inactive | inactive |  |  | inactive |  |  | inactive | inactive | inactive | inactive | inactive | inactive | inactive | inactive | inactive | inactive
CC1CCC(C(C)CS)CC1S (stereo not given) | inactive | inactive | inactive | inactive | inactive | inactive | inactive | inactive |  |  | inactive | inactive | inactive | inactive | inactive | inactive |  | inactive | inactive | inactive
O=C(O)CCC(=O)c1ccc(-c2ccccc2)cc1 | inactive | inactive | inactive | inactive | inactive | inactive | inactive | inactive |  | inactive | 13.3 µM (active) | inactive |  |  | inactive | inactive |  | inactive | inactive | inactive
CCOC(=O)Oc1ccc(CCNC(=O)[C@H](CCSC)NC(C)=O)cc1OC(=O)OCC | inactive | inactive | inactive |  |  | inactive | inactive | inactive | inactive |  | inactive |  | inactive |  | inactive | inactive | inactive | inactive | inactive | inactive
